# In PubChem BioAssay (NCI):
# The panel holds about 83,000 compounds, 20% with a hit somewhere; the sample as a whole holds those more often.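 For each line, cells grew in 96-well plates with the test compound present at a single concentration for 48 hours.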 A number with no mark means an inactive call. The source made the active and inactive calls. The calls were made as follows: active = growth percent below 10; inactive = the rest.
# How the values were obtained:
# Assay in all cases: NCI-60 one-dose screen, 48 h (100 = growth as untreated, 0 = no growth, -100 = all killed)
# NCI-H226 lung = conditions: 10 µM
# NCI-H322M lung = conditions: 10 µM
# HOP-62 NSCLC = conditions: 10 µM
# NCI-H522 lung = conditions: 10 µM
# A549/ATCC NSCLC = conditions: 10 µM
# COLO 205 colon = conditions: 10 µM
# DU-145 prostate = conditions: 10 µM
# K-562 leukemia = conditions: 10 µM
# SF-539 CNS = conditions: 10 µM
# M14 melanoma = conditions: 10 µM
# HCT-15 colon = conditions: 10 µM
# HT29 colon = conditions: 10 µM
# SNB-75 CNS = conditions: 10 µM
# U251 CNS = conditions: 10 µM
# PC-3 prostate = conditions: 10 µM
# LOX IMVI melanoma = conditions: 10 µM
# MOLT-4 leukemia = conditions: 10 µM
# RPMI-8226 leukemia = conditions: 10 µM
# SK-OV-3 ovarian = conditions: 10 µM
# MDA-MB-468 breast = conditions: 10 µM unless noted
Structure (SMILES),growth (NCI-H226 lung),growth (NCI-H322M lung),growth (HOP-62 NSCLC),growth (NCI-H522 lung),growth (A549/ATCC NSCLC),growth (COLO 205 colon),growth (DU-145 prostate),growth (K-562 leukemia),growth (SF-539 CNS),growth (M14 melanoma),growth (HCT-15 colon),growth (HT29 colon),growth (SNB-75 CNS),growth (U251 CNS),growth (PC-3 prostate),growth (LOX IMVI melanoma),growth (MOLT-4 leukemia),growth (RPMI-8226 leukemia),growth (SK-OV-3 ovarian),growth (MDA-MB-468 breast)
Fc1ccc(-c2csc(Nc3cccc(Nc4nc(-c5ccc(F)cc5)cs4)c3)n2)cc1,51.5%,60.1%,72.7%,6.23% (active),62.8%,75.7%,67.7%,36%,70.9%,66.8%,52.5%,62.3%,95.2%,62.7%,35.2%,39.3%,46.4%,49.5%,86.8%,38.6%
O=C(c1ccccc1)c1ccc2nc(-c3ccccc3Br)[nH]c2c1,-27.8% (active),-96.2% (active),-46.6% (active),-74.9% (active),-57.9% (active),-75.5% (active),-76% (active),-3.28% (active),-96.1% (active),-70.1% (active),-37.7% (active),-71.3% (active),-41.9% (active),-94.7% (active),-19.4% (active),-94.6% (active),-15.3% (active),-17.9% (active),24%,-57.2% (active)
COc1ccccc1-n1cc(C#N)c(N)c1C(=O)c1ccc(Cl)cc1Cl,34.5%,48%,38.2%,-55.6% (active),41.9%,19.6%,35.4%,12.5%,-0.792% (active),20.4%,24.4%,-14.7% (active),-22.8% (active),16.6%,18.8%,39.5%,20.3%,14.7%,14.9%,15.8%
COc1ccc(OC)c(-n2cc(C#N)c(N)c2C(=O)c2ccc(Cl)cc2Cl)c1,51.3%,76.8%,49.3%,7.18% (active),51.9%,32.6%,65.6%,14.1%,25.6%,23.5%,21.6%,4.43% (active),-7.62% (active),24.6%,37.8%,48.2%,29.8%,39%,49.7%,19.8%
COc1ccc(C2c3sc4ccc(C)cc4c3Oc3nc[nH]c(=O)c32)cc1 (stereo not given),80.5%,105%,69.4%,42.7%,97.9%,103%,105%,36.2%,79.3%,73.2%,40.6%,112%,45.8%,73.5%,74.9%,92.5%,77.9%,90.8%,81.2%,61.3%
C#CCOc1cc(N(CC)CC)ccc1C(C(=O)NC(C)(C)C)N(C(=O)C1CCc2cc(F)ccc2O1)c1ccc(F)cc1F (stereo not given),42.9%,81.6%,51.6%,30.7%,37.5%,25.8%,50.1%,18.3%,55.9%,43.3%,34.9%,58.3%,64.4%,27.1%,15%,-5.11% (active),6.84% (active),25.6%,46.8%,20.9%
CCn1c(SCC(=O)Nc2ccc(-c3nc4ccccc4[nH]3)cc2)nc2ccccc2c1=O,-65.5% (active),-68.3% (active),-80.4% (active),-74.2% (active),-71.2% (active),-72.7% (active),-50.3% (active),-11.3% (active),-87.3% (active),-87.9% (active),-50% (active),-64.9% (active),-94.2% (active),-74.9% (active),-80.6% (active),-63% (active),3.3% (active),-11.4% (active),-70.5% (active),-81% (active)
COc1ccc(C(=O)COc2ccc(NC(=O)Nc3ccc(Cl)c(C(F)(F)F)c3)cc2)cc1,4.95% (active),36.3%,42.8%,-43.2% (active),18.5%,7.1% (active),47.3%,37.5%,33.7%,19%,8.56% (active),21.1%,33%,24.3%,8.96% (active),-60.5% (active),15.6%,19.1%,41.8%,-15.1% (active)
